The campaign covered roughly 340,000 compounds. About 3,300 (0.97%) were called active. Inconclusive results (about 9%) are left out. Calls come from the whole dose curve; as a rule, active = well fitted inhibition curve with a large enough effect; inconclusive = small, poorly fitted or top-dose-only effect, or effect the other way; inactive = flat fitted curve, though single readings scatter. The list shows a part of the results.
Experiment: qHTS Assay for Modulators of miRNAs and/or Inhibitors of miR-21; note: nearly all actives have a fitted effect of over 55% in size
Conditions: HeLa miR-21-FLuc reporter, luciferase luminescence, 48 h; actives lower the signal
Text: MLSCN Grant: 1 R21 NS059478-01 Assay Provider: Qihong Huang, The Wistar Institute NCGC Assay Overview: MicroRNAs (miRNAs) are endogenously encoded small (~20-25 nucleotides), nonprotein-coding RNAs that are involved in post-transcriptional repression of target messenger RNAs (mRNAs) (Le and Hannon, 2004). Estimated to be involved in the regulation of 30% of all protein-coding mRNAs (Filipowicz et al., 2008), miRNAs play a significant role in many biological processes including cellular differentiation and tissue development (Ghildiyal and Zamore, 2009).
NCGC Assay Protocol Summary: Reagents: HeLa cells stably expressing firefly luciferase (FLuc) under the control of a CMV promoter (upstream) and a miR-21 binding sequence directly downstream of the gene. These cells endogenously express miR-21. Control compounds used were compound C3 (provided by collaborator), N6-phenyladenosine (MP Biomedicals, 0215379625), and DMSO. Assay Summary: 6uL of HeLa miR-21-FLuc cells in assay buffer (DMEM, Invitrogen #21063-029; 10% FBS, HyClone #SH30071.03) were dispensed at 2000cells/well (3.3 x 10^5 cells/mL) into Greiner solid-white TC-treated 1536-well plates using a Multidrop Combi (Thermo Fisher Scientific). Plates were incubated for one hour at 37 degree Celsius, 95% humidity, 5% CO2. These assay plates were then treated with 23nL of compound or DMSO using a Kalypsys pin tool, which allows for delivery of a 24-point titration of each compound to the assay plate, with a final compound concentration ranging from approximately 40uM to 5pM. Assay plates were then incubated for 48 hours. After incubation, plates were allowed to come to RT for one hour prior to delivery of 3uL of 3X luciferase detection reagent. After a 15 minute incubation to allow for cell lysis, luciferase activity was measured using a ViewLux CCD imager (PerkinElmer), with an average exposure time of 2-12 seconds. Keywords: NIH Roadmap, MLPCN, MLSMR, qHTS, miR-21, microRNA, firefly luciferase, FLuc.
Potency is the fitted concentration of half-maximal effect.

Potency, active:
Clc1ccc2oc(-c3ccccc3)cc(=NCCCN3CCOCC3)c2c1 4.14 µM
N=c1nc(N)nc2n1NC(c1ccc(F)cc1)=CS2 16.5 µM
O=C1CCn2nc(-c3ccc(Cl)cc3)cc2N1 6.56 µM
Cc1ccc(/C(N)=N/OC(=O)COc2ccccc2Cl)cc1 10.4 µM
CN(C)/C=N/c1sc2c(c1C#N)CCCCC2 5.21 µM
COc1ccc(N2Cc3ccccc3C2=NC(=O)c2cccc([N+](=O)[O-])c2)cc1 13.1 µM
O=C(O)c1ccc(N/N=C/c2cc3ccccc3nc2Cl)cc1 3.29 µM
Cn1/c(=N/N=C/c2ccccn2)sc2ccccc21 2.07 µM
O=C(c1ccco1)N1CCc2ccccc21 5.85 µM
COc1ccccc1OCC(=O)Nc1ccc2c(c1)OCCO2 8.26 µM
COc1ccc(N=Cc2nc(-c3ccccc3)oc2OC(=O)c2ccccc2)cc1 1.85 µM
O=C(Nc1ccc2ncccc2c1)c1ccccc1Br 1.65 µM
CN(C)/C=C/C(=O)c1cnc(-c2ccccc2Cl)s1 18.5 µM
Cc1ccc2cc(CCNC(=O)c3ccco3)c(=O)[nH]c2c1C 0.826 µM
Oc1ccc(-c2cn3ccccc3n2)cc1O 3.29 µM
CC(=O)Nc1ccccc1C(=O)C(=O)Nc1ccc(C)c(C)c1 5.21 µM
Brc1ccccc1OCCCn1cnc2ccccc21 1.85 µM
O=C1/C(=C/c2ccco2)CCc2ccccc21 18.5 µM
Cn1c(SCc2c(F)cccc2Cl)nnc1-c1cnccn1 4.14 µM
COc1ccc(-c2nnc(SCC(=O)c3cccs3)o2)c(OC)c1 6.56 µM
O=C1/C(=C\Nc2ccc(Cl)cc2)CCN1c1ncccn1 1.31 µM
COc1ccc(OCC(=O)Nc2ccc(-c3nc4cc(Cl)ccc4o3)cc2)cc1 2.93 µM
O=C(NC1CCCC1)c1cc(-c2cccs2)on1 2.33 µM
C/C(=C\C(=O)c1ccc(C)cc1)Nc1cccc(O)c1 3.29 µM
CCCSc1nnc(Nc2ccccc2C)s1 5.85 µM
COc1ccc(C(=O)/C=C/Nc2ccc(C)cn2)cc1OC 1.65 µM
O=C(O)c1ccc(N/N=C2/CCCc3ccccc32)cc1 6.56 µM
COc1ccnc(Oc2ccc3ccccc3c2)c1C#N 2.93 µM

— PubChem BioAssay AID2289 (National Center for Advancing Translational Sciences (NCATS), 2010)
